Laboratory results taken from PubChem BioAssay (NCI).
About 83,000 compounds went through this panel and 20% of them were active in at least one assay; those are over-represented in the sample as a whole.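 Plates (96-well) were seeded with cells, treated with compound at one concentration, and incubated for 48 hours before percent growth was determined.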 Unmarked numbers belong to inactive results. Active and inactive are the calls of the source. How the source made its calls: active means growth percent below 10; inactive means the rest.

These compounds were tested on HL-60(TB) leukemia (assay: NCI-60 one-dose screen, 48 h (100 = growth as untreated, 0 = no growth, -100 = all killed)). Settings: 10 µM unless noted.
O=Cc1cc2ccccc2nc1Oc1ccc(C(F)(F)F)cc1 was tested, and the growth was 92%. COc1cc(NC(N)=NCCC(C)(C)Oc2ccc(C(F)(F)F)cc2)ncc1C#N was tested, and the growth was -51.1% (active). Clc1nc(Cl)c2ncn(CC#CCn3cnc4c(Cl)nc(Cl)nc43)c2n1 was tested, and the growth was -58.3% (active). With COc1ccc(-c2cc(=O)c3c(OC)c4ccoc4c(/C=C/C=O)c3o2)cc1 the growth was -3.36% (active). COc1cc2c(cc1OCCCN1CCN(c3ncnc4ccccc34)CC1)N=CC1CCCN1C2=O (stereo not given) was tested, and the growth was -53.2% (active). C=C1C(=O)O[C@H]2[C@H]1CC/C(COC(=O)C(=O)c1c[nH]c3ccc(OC)cc13)=C\CC[C@@]1(C)O[C@@H]21 was tested, and the growth was -53.2% (active). CSc1ccc2c(c1)N(CCC1CCCCN1C)c1ccccc1S2 (stereo not given) showed a growth of 86.1%. In the case of C(=N\Nc1ncc(-c2cc3cc4c(cc3o2)OCO4)s1)/c1c[nH]c2ccccc12, the growth is reported as 2.27% (active). With CCC#CC[C@H]1C/C=C2/C(=O)C=C[C@@H]2C/C=C\CCCC(=O)O1 the growth was -19.1% (active). CC[C@@H](c1ccc2cc(OC)ccc2c1)C(C)(C)C(=O)F was tested, and the growth was 104%. Nc1c(C(=O)NC2CCCCC2)sc2nc3c(cc12)C(=O)CCC3 gave a growth of 95.2%. COc1ccc2occ(C3=C(c4c[nH]c5ccccc45)C(=O)NC3=O)c2c1 was tested, and the growth was 20.8%. CN(C)c1ncc(-c2ccc(C(F)(F)F)cc2)c(NC2CCCCCC2)n1 was tested, and the growth was 39.8%. With COc1ccc(-c2cc(C#N)c(NNC(C)=O)[nH]2)cc1 the growth was 11.4%. With CCC(=O)Nc1ccccc1C#C/C=C\C#Cc1ccccc1SC the growth was -16.2% (active). In the case of COc1c(O)c2c3c(c1OC)-c1ccccc1CC3N(S(=O)(=O)c1ccc(C)cc1)CC2 (stereo not given), the growth is reported as 5.73% (active). CC1CCC(C(C)(C)[N+](C)(C)C)CC1 (stereo not given) was tested, and the growth was 104%. In the case of COc1ccc(/C(=N\O)c2cc(C)c(OC)c(C)c2)cc1O, the growth is reported as -18.3% (active). Compound Cc1ccc(C(=O)NCCNc2nccc(-c3c(-c4cccc(F)c4)nc4sccn34)n2)cc1 has a growth of 95.5%. For Nc1nc(Cl)cc(NCCCCNc2cc(Cl)nc(N)n2)n1, the growth was 101%. COc1ccc(C(=O)COc2ccc(/C=C3\COc4ccc(OC)cc4C3=O)cc2)cc1 showed a growth of 59.4%. With CCCCCCCCCCCC[n+]1ccc2ccccc2c1 the growth was -53.4% (active). COc1ccc2[nH]c(O)c(/C=c3/ccc4c(c3)N=C(c3ccc(F)cc3)N=4)c2c1 was tested, and the growth was 99.9%. CCCS(=O)(=O)Nc1ccc(F)c(C(=O)c2c[nH]c3ncc(-c4ccc(Cl)cc4)cc23)c1F gave a growth of 30.7%. O=C(Nc1ccc(-n2ccc3c(NC(=O)c4ccccc4)nccc32)cc1)c1cccc(C(F)(F)F)c1 was tested, and the growth was 16.8%. In the case of CC/C=C\C[C@H](O)C/C=C1/C(=O)C=C[C@@H]1C/C=C\CCCC(N)=O, the growth is reported as -30.9% (active). With CCCCCCC(CCCC)COC(=O)c1ccc(Cl)cc1 (stereo not given) the growth was 100%. For NCCn1cc(-c2nc(-c3c[nH]c4ncccc34)cs2)c2ccccc21, the growth was 78.2%. CCCc1n(Cc2ccc3ccccc3c2)cc[n+]1Cc1ccc2ccccc2c1 was tested, and the growth was -53.1% (active). In the case of CCCCCN(CCCCC)CCC[C@@H](C)[C@H]1CC[C@H]2[C@@H]3[C@H](OCCCN)C[C@@H]4C[C@H](OCCCN)CC[C@]4(C)[C@H]3C[C@H](OCCCN)[C@]12C, the growth is reported as -16.8% (active). For CC(=O)NC1=C(C#N)C(c2ccccc2Cl)c2c(ccc3ccccc23)O1 (stereo not given), the growth was 29.7%. In the case of CC1Cc2c(ncnc2-n2cnc3ccccc32)N(C)c2ccccc21 (stereo not given), the growth is reported as 15.9%. For COC12C=C/C(=C(/C(=O)OCc3ccncn3)C(=O)CCCCCCCCC3(OC)C=C/C(=C(/C(=O)OCc4ccncn4)C(=O)CCCCCCCC1)O3)O2, the growth was -17.1% (active). Compound COc1ccc2c(c1)c(-c1nc(-c3cn(C)c4ncccc34)cs1)cn2CCO has a growth of 82.4%. Compound COc1cc(-c2cc3cc(O)ccc3oc2=O)cc(OC)c1OC has a growth of 85%. Compound COc1ccc(-n2c(C(O)c3ccccc3)nn(CN3CCOCC3)c2=S)cc1 (stereo not given) has a growth of 126%. CCOC(=O)CSCCC#N showed a growth of 118%. With O=c1cc(CP(=O)(O)O)c2cc(O)c(-c3ccccc3)cc2o1 the growth was 104%. O=C(/C(=C\c1ccc([N+](=O)[O-])cc1)S(=O)Cc1ccc(F)cc1)c1ccc(F)cc1 (stereo not given) was tested, and the growth was 5.72% (active). In the case of COc1ccc(C2=NC(=O)NC2c2ccc(OC)cc2)cc1 (stereo not given), the growth is reported as 61.2%.
